Assay outcomes: PubChem BioAssay, The Scripps Research Institute Molecular Screening Center
The list is not random: actives were taken first. Their share in the collection is about 3.4%.
GPR151 ag – activators of human GPR151, primary screen, cell-based, PathHunter beta-arrestin, luminescence; G-protein coupled receptor 151 (Homo sapiens), Q8TDV0; PathHunter beta-arrestin GPR151 cells; activation, % at 11.2 µM; 1% of 650,000 active; in the data active = activation above about 4.9%
MITF primary – MITF inhibitors, primary screen, biochemical, AlphaScreen, human; Microphthalmia-associated transcription factor (Homo sapiens), O75030; AlphaScreen MITF homodimerization, bead proximity signal; inhibition, % at 2.6 µM; 0.91% of 650,000 active; AID 1259374, 2018; in the data active = inhibition above about 50%
FBW7 activator – FBW7 E3 ligase activators, primary screen, biochemical, AlphaScreen, human. F-box/WD repeat-containing protein 7 (Homo sapiens), Q969H0. AlphaScreen FBW7–phospho-cyclin E peptide binding, activator screen. normalized activity (activation), % at 26.1 µM. 0.13% of 650,000 active. AID 1259310, 2017; in the data active = normalized activity above about 1.9%;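 also: purified mutant Fbw7 with reduced substrate affinity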
Target sequence (Q969H0 whole entry, looked up): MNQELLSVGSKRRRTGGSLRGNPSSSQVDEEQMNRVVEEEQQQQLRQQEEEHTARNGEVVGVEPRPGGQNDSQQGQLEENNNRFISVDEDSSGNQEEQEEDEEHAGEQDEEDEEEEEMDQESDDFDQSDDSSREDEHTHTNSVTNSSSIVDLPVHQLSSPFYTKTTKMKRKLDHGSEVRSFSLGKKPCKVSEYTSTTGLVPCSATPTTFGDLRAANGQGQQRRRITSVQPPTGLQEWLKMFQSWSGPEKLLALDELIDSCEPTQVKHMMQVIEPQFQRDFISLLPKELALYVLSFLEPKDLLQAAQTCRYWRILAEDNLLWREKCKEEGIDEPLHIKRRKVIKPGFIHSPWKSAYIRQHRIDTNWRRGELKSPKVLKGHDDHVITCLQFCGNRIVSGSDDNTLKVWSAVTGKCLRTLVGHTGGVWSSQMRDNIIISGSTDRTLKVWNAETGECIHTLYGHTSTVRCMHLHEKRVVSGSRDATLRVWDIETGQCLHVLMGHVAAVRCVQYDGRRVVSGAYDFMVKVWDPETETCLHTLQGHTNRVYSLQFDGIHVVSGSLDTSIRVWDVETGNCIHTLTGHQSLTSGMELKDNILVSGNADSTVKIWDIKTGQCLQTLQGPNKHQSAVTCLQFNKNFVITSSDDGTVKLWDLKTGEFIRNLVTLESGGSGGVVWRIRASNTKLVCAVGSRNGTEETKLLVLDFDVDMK
TEAD-YAP block – TEAD-YAP interaction inhibition, primary screen, TEAD-YAP interaction inhibitor project, luminescence, HEK-TIYL cells; TEAD-Gal4/YAP UAS-luciferase luminescence; inhibition, % at 9.12 µM; 1.4% of 640,000 active; AID 1259422, 2018; in the data active = inhibition above about 32%
A number is an active result; - = inactive; . = not tested or not shown.

SMILES	GPR151 ag	MITF primary	FBW7 activator	TEAD-YAP block
COc1ccc(CCn2c(C)cc(C(=O)CSc3nc(N)cc(=O)[nH]3)c2C)cc1	-	-	-	33
O=C(Nc1nc2ccc(-c3cn[nH]c3)cc2s1)C1COc2ccc(F)cc2C1 (stereo not drawn)	-	-	-	48
CCCCOC(=O)c1ccc(NC(=O)CCCC)cc1	-	-	-	-
CCOc1cc(CN2CCN(C3CCN(C(C)C)CC3)C(CCO)C2)ccc1OC (stereo not drawn)	-	-	-	-
O=c1/c(=C\c2ccc3c(c2)OCO3)sc2nc3ccccc3n12	-	-	-	38
COc1ccccc1N1C(=O)c2ccc(C(=O)Nc3cc([N+](=O)[O-])ccc3O)cc2C1=O	-	-	2.1	-
Fc1ccc(C2Nc3ccc(OC(F)(F)F)cc3C3C=CCC32)cc1 (stereo not drawn)	-	-	-	-
O=C(NC1c2ccccc2-c2ccccc21)c1cccc([N+](=O)[O-])c1	-	-	-	54
Cc1cc(OCC(=O)Nc2ccc(C#N)cc2)ccc1Cl	-	-	-	-
Cc1cc(Cl)c(OCCn2ccnc2)c(Br)c1	-	-	-	-
COc1ccc(-c2nc3ccccc3s2)cc1OC(C)=O	-	-	-	58.0
C[C@H](c1ccccc1)n1c(=O)[nH]c2ncc(-c3ccsc3)nc21	-	-	-	-
Nc1ccc2sc3ccccc3c(=O)c2c1	-	-	2.1	-
CC(=O)Oc1ccc(C(=O)O/N=C(\N)c2cccnc2)cc1	-	-	-	34.6
CCOc1cc(C(c2c(C)[nH]n(-c3ccccc3)c2=O)c2c(C)[nH]n(-c3ccccc3)c2=O)ccc1OC	-	-	-	-
COc1cccc(C=Nc2cnn(C)c2C(N)=O)c1O	-	-	3.6	-
CCc1ccccc1OC[C@@H](O)CNC1CCCc2ccccc21 (stereo partly drawn)	-	-	-	.
CCOc1ccc(N/C=C/C(=O)c2cccs2)cc1	-	-	-	37
COc1ccc2nc(NC(=O)c3sc4nc(C)cc(C)c4c3N)sc2c1	-	-	-	35
c1ccc(-n2cnc3c(NCc4nc5ccccc5[nH]4)nc(N4CCOCC4)nc32)cc1	-	-	-	82
O=C(CNC(=S)N(Cc1ccccc1)Cc1cccs1)NCc1ccccc1	-	-	-	-
O=C(O)c1c(CNCCc2ccccc2)c2ccccc2n1Cc1ccc(F)cc1Cl	-	-	-	-
COc1ccc(C(=O)c2ccc(Br)c([N+](=O)[O-])c2)cc1	-	-	-	64
Cc1nc(NC(C)c2ccccc2)cc(-c2ccccn2)n1 (stereo not drawn)	-	-	-	36
COc1ccc2ncc(C(=O)NC3CCCC3)c(Cl)c2c1	-	-	-	-
SMILES	GPR151 ag	MITF primary	FBW7 activator	TEAD-YAP block
CN(C)c1ccc(C2N(C)c3ccccc3N2C)cc1	-	-	-	47.3
COc1ccc(-c2nc(C(N)=O)c3[nH]c(=O)n(-c4ccccc4OC)c3n2)cc1	-	-	-	48
CCOc1ccc(-n2cc(C(=O)N3CCN(c4ccc(F)cc4)CC3)c3cc(OC)c(OC)cc3c2=O)cc1	-	-	-	-
Cc1nn(C)c(C)c1/C=C(/C(=O)C(C)C)n1cncn1	-	-	-	-
CCOC(=O)C1CCN(C(=O)COc2ccc(C(C)(C)C)cc2)CC1	-	-	-	60
Cc1cccn2c(=O)c(/C=C3\SC(=S)NC3=O)c(N(C)Cc3ccccc3)nc12	-	-	-	-
c1ccc(-c2nc3c(c(N4CCOCC4)n2)CN(Cc2cccnc2)CC3)nc1	-	-	-	-
COc1ccc(/C=C(\C#N)C(=O)OCC(=O)N(C)C2CCCCC2)cc1	-	-	-	-
C/C=C/COC(=O)C1=C(C)NC(=O)NC1c1ccc(Cl)cc1Cl (stereo not drawn)	-	-	-	64
NC(=O)c1ccsc1NC(=O)c1cc(Cl)cc(Cl)c1	-	-	-	-
COc1ccc(C(C)C)cc1-c1cnc2ccc(NCc3ccco3)nn12	-	-	-	59
CN1CCN(C(c2cccs2)c2ccc3cccnc3c2O)CC1 (stereo not drawn)	-	-	-	88.5
CN(C)c1ccc2c(c1)OC(N)=C(C#N)C2c1ccc(F)cc1 (stereo not drawn)	-	-	-	-
COc1ccccc1Nc1nc(-c2ccncc2)cs1	-	-	-	-
O=C1OC(c2cccc(F)c2)=N/C1=C\c1ccccc1	-	-	-	36
Cc1[nH]n(-c2nc(-c3ccccc3)cs2)c(=O)c1C(c1ccccc1)C(C#N)C(N)=O (stereo not drawn)	-	-	-	59
CCOc1ccc(N=Cc2sc3ccccc3c2O)cc1	-	-	-	88
Cc1ccc(C2=NN(C(=O)c3ccco3)C(O)(C(F)(F)F)C2)cc1 (stereo not drawn)	-	-	-	-
O=c1cc2oc3cc(O)c(O)cc3c(-c3cccnc3)c-2cc1O	-	100.5	-	-
COc1cc(C=O)ccc1OCCc1ccccc1	-	-	-	33
CCCCOC(=O)c1ccccc1C(=O)c1ccc2nc(NC(=O)OC)[nH]c2c1	-	-	-	39
Cc1ccc(N2CC(C(=O)Nc3nccs3)CC2=O)cc1C (stereo not drawn)	-	-	-	44
Oc1ccc(-c2cn3c(n2)SCC3)cc1O	-	65.5	-	-
CC(C)c1ccc(NC(=O)/C=C\C(=O)O)cc1	-	-	-	-
Oc1c(C(c2cccs2)N2CCOCC2)cc(Cl)c2cccnc12 (stereo not drawn)	-	-	-	56.7
SMILES	GPR151 ag	MITF primary	FBW7 activator	TEAD-YAP block
Cc1nc(CC(=O)c2ccc(O)c(O)c2O)cs1	-	79	-	-
COc1ccc(-c2cccc(C(=O)NCCOc3ccccc3)n2)cc1	-	-	8.0	-
COc1cc(CNc2nccn3c(-c4cccc(O)c4)cnc23)cc(OC)c1OC	-	-	2.1	-
CCCCC[C@H](O)/C=C/[C@H]1C=CC(=O)[C@@H]1CCCCCCC(=O)O	-	-	.	.
COC(=O)Nc1nc2ccc(C(=O)c3cccs3)cc2[nH]1	-	-	-	56
O=C(Nc1ccc2[nH]ncc2c1)c1cccnc1OC1CCN(Cc2ccccc2)CC1	-	-	-	-
COC(=O)C1=NN(c2ccccc2C)C2C(=O)N(c3ccc(Cl)cc3)C(=O)C12 (stereo not drawn)	-	-	-	-
Cc1ccc2c(CNCc3ccccc3Cl)c(C(=O)O)[nH]c2c1	-	-	-	-
CCOc1ccc(OC)cc1/C=N/NS(=O)(=O)c1ccc(Cl)cc1	-	-	-	65
Cc1ccc(N2C(=O)/C(=C/c3ccc(N(C)C)cc3)N=C2c2ccccc2F)c(C)c1	-	-	-	68
O=C(Cn1cnc2ccccc21)N1CCC(Cn2cccn2)CC1	-	-	-	-
O=[N+]([O-])c1cccc(COc2ccc(CO)cc2I)c1	-	-	-	-
Oc1c(C(Nc2cccc(Cl)c2)c2ccncc2)ccc2cccnc12 (stereo not drawn)	-	103	-	-
CCOC(=O)CSc1nc(NCc2ccccc2)c2ccccc2n1	-	-	-	-
